The list is not random: actives were taken first. Their share in the collection is about 5.5%.
ELG1 DNA repair: ELG1-dependent DNA repair inhibition. HEK293T ELG1-luciferase reporter, luminescence, 16 h; DNA damage induced by 5-fluorouridine. Potency, µM (doses to about 46.1 µM), most hits filed as inhibitors. actives 2.3% (n = 330,000). AID 504467; also: nearly all actives have a fitted effect of over 55% in size
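Reporter activity after DNA damage by 5-fluorouridine is monitored. Compound-treated cells incubate 16 hr at 37 °C, then ONE-Glo is added for 30 min before luminescence reading.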
FBPA coupling cs: counter-screen for Giardia aldolase inhibitors: coupling enzyme system; coupling enzyme system counterscreen, AmpLite Red fluorescence; activity change, negative = inhibition, % at 58.2 µM, hits read low; actives 0.67% (n = 290,000); in the data active = activity change below about -30%
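Coupling enzymes only (glyceraldehyde-3-phosphate) + compound, at 57.5 uM final, 10 min RT; add substrate/coupling/AmpLite Red mix, 20 min RT; fluorescence ex 525/em 598 nm. Actives flag coupling-system interference.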
Sfp PPTase inh: Sfp phosphopantetheinyl transferase inhibition; Q9F4F7; Biochemical Sfp PPTase activity, qHTS; Potency, µM, most hits filed as inhibitors; actives 3.5% (n = 310,000); AID 1490;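 also: the enzyme is Sfp with the accession as filed and its product quenches rhodamine fluorescence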
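Step 1, compound plus 15 nM Sfp-PPTase, 15 min, room temperature. Step 2, add rhodamine-CoA (5 uM) and BHQ-2-YbbR (12.5 uM). Step 3, read 525/598 nm fluorescence at 0 and 30 min.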
Giardia killer: kills Giardia lamblia. Giardia lamblia trophozoite viability. activity change, % at 7.66 µM, hits read low. actives 0.15% (n = 340,000); in the data active = activity change below about -80%; inconclusive = between about -30% and that limit;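 also: parasites exposed to compound for two days anaerobically before the ATP read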
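Luminescent ATP signal served as the viability read-out, measured 15-30 min after adding ATP detection reagent to trophozoites that had been incubated with compounds for 48 hrs at 37 deg C anaerobically at 100 cells/well.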
Of the large screens only hits and unclear results are named; the others gave an inactive call. Unless noted, calls follow the shape of the dose curve; as a rule, active = well fitted curve in the direction sought with a large enough effect; inconclusive = small, poorly fitted or top-dose-only effect, or another doubt; inactive = no such curve, though single readings can be large; an effect the other way counts as inactive or inconclusive.

CC(C)(C)c1cc(C(=O)NCc2cc(F)cc3c2OCOC3)n(Cc2ccccc2)n1	ELG1 DNA repair inconclusive
NS(=O)(=O)c1ccc(-c2ccc(/C=C3\SC(=S)N(C4CCS(=O)(=O)C4)C3=O)o2)cc1 (stereo not given)	ELG1 DNA repair inconclusive, Sfp PPTase inh inconclusive
NS(=O)(=O)c1ccc(CCNC(=O)CNC(=O)c2ccc(F)cc2)cc1	ELG1 DNA repair inconclusive
COc1cccc(-n2c(-c3ccccc3)c[nH]c2=S)c1	Sfp PPTase inh 45µM
O=C1Cc2ccccc2Sc2c(OCCN3CCCCC3)cccc21	FBPA coupling cs -50
Nc1nonc1N/N=C\c1ccccc1	ELG1 DNA repair inconclusive
COc1ccc(OC)c(/C(C)=N/Nc2ccc(C(=O)O)cc2)c1	ELG1 DNA repair inconclusive
Cc1ccc(N2C(=O)C3C4C=CC(CNC(=S)Nc5ccc(Cl)cc5)(O4)C3C2=O)cc1 (stereo not given)	Sfp PPTase inh 40µM
O=C(Nc1ccc(Br)cc1)Nc1cnccn1	ELG1 DNA repair inconclusive
O=C(Nc1ccccc1Cl)N1CCN(c2ccc3nnc(-c4ccc(F)cc4)n3n2)CC1	ELG1 DNA repair 21µM
CCCCCc1cc(=O)oc2c(C(CCN3CCCCC3)c3ccc(OC)cc3)c(OC)cc(OC)c12 (stereo not given)	Sfp PPTase inh inconclusive
CCCCN(C)C(=O)Cn1cnc2sc(C)c(S(=O)(=O)N3CCN(c4ccccc4OC)CC3)c2c1=O	ELG1 DNA repair 5.2µM
CCOC(=O)CN(C(=O)COc1nc(-c2ccccc2)cc(C)c1C#N)c1ccccc1	none
O=c1[nH]cnc2c1ncn2-c1ccc(N(CCO)CCO)cc1	none (no result: ELG1 DNA repair, FBPA coupling cs, Sfp PPTase inh)
Cc1ccccc1N1C(=O)CC(Sc2nnc(-c3ccccc3)o2)C1=O (stereo not given)	Sfp PPTase inh 10µM
CCCn1c(CCC(=O)O)ccc1-c1cccs1	Sfp PPTase inh 25µM
COc1ccc(CNc2cccc3[nH]c(C(F)(F)F)nc23)cc1OC	ELG1 DNA repair 26µM, Sfp PPTase inh inconclusive
COc1ccc(CNC(=O)Nc2cccc(C(F)(F)F)c2)cc1OC	ELG1 DNA repair inconclusive
CCC(CC)c1nnc(NC(=O)CCS(=O)(=O)Cc2ccccc2)s1	Sfp PPTase inh 63µM
Cc1cccc(C2c3[nH]c4ccccc4c3CCN2C(=O)Cc2nc(-c3ccccc3)n[nH]2)n1 (stereo not given)	ELG1 DNA repair 18µM
COc1cccc(C(=O)N2N=C(c3cccc(OC)c3)CC2(O)C(F)(F)F)c1 (stereo not given)	none
O=C(Nc1ccc(-c2nc3ccccc3[nH]2)cc1)c1ccc2c(c1)OCO2	ELG1 DNA repair inconclusive (no result: FBPA coupling cs)
CCCCC(c1nnnn1CC1CCCO1)N1CCN(c2nc3ccccc3s2)CC1 (stereo not given)	ELG1 DNA repair inconclusive
COc1ccc(C)cc1NC(=O)CCNC(=O)Cn1cnc2ccccc2c1=O	none
Cc1cc(C)c2c(=O)n(CC(=O)N3CCC(N4CCCCC4)CC3)sc2n1	Sfp PPTase inh 8.9µM
CC(=O)c1cccc(NC(=O)Nc2cccnc2)c1	ELG1 DNA repair 3.66µM
Cc1noc(NS(=O)(=O)c2ccc(NC(=O)CSc3nc4c(cc3C#N)CCC4)cc2)c1C	Sfp PPTase inh 50µM
O=C1C2C3C=CC(CO)(O3)C2C(=O)N1c1ccc(-c2ccccc2)cc1 (stereo not given)	ELG1 DNA repair inconclusive, Sfp PPTase inh 5µM (no result: Giardia killer)
CCCCC1(C)NC(=S)N2N1C(=S)NC2(C)CCCC (stereo not given)	Sfp PPTase inh 56µM
N#Cc1cccc(-c2nc(Nc3ccccc3)c3ccccc3n2)c1	none (no result: ELG1 DNA repair, Giardia killer)
O=C(NCc1ccc(Cl)cc1)c1cc(=O)[nH]c2ccccc12	ELG1 DNA repair inconclusive
CCC(=O)c1ccc(OCC(=O)OCC(=O)NC2CCCCCCC2)cc1	none (no result: FBPA coupling cs)
CC(C)c1cccc2cc3c(nc12)-c1cccc(=O)n1C3	none (no result: ELG1 DNA repair, Giardia killer)
CC1=CC2=NC(=O)/C(=C\c3cccn3CCOc3cc(C)cc(C)c3)C(=N)N2O1	ELG1 DNA repair 21µM, Sfp PPTase inh inconclusive
COc1ccc(-c2c([C@H]3[C@@H]4C=CCC[C@@]4(C)C(=O)N3Cc3ccccc3)ccc3ccccc23)cc1OC	none
CC1CN(CCCCOc2ccc(Cl)c3ccccc23)CC(C)O1 (stereo not given)	ELG1 DNA repair inconclusive, Sfp PPTase inh 79µM
Cc1nc(C/C(=N\N)c2ccc(O)cc2O)cs1	none
COC(=O)c1c(C)oc2ccc(N(C(=O)c3ccncc3)S(=O)(=O)c3ccc(C)cc3)cc12	none
CCN(CCC(=O)Nc1cc(OC)cc(OC)c1)Cc1ccccc1	FBPA coupling cs -40, Sfp PPTase inh 45µM
CCCN=Cc1sc2ccc(OCC)cc2c1O	ELG1 DNA repair inconclusive, Sfp PPTase inh 50µM
CCOC(=O)c1cc(-c2ccco2)nc2c1c(C)nn2-c1ccccc1	ELG1 DNA repair inconclusive, Sfp PPTase inh inconclusive
CCOc1ccc(CCNC(=O)C2CC(C)=CCC2C(=O)O)cc1OCC (stereo not given)	none
COc1ccc(-c2cc(CC3(C(=O)O)CCN(C(=O)OC(C)(C)C)CC3)on2)c(OC)c1	none
O=C(Nc1cc(S(=O)(=O)N2CCOCC2)ccc1Cl)c1cc([N+](=O)[O-])ccc1Cl	ELG1 DNA repair inconclusive (no result: FBPA coupling cs, Sfp PPTase inh)
NC(=O)Cc1nc2scc(-c3ccccc3)c2c(=O)[nH]1	ELG1 DNA repair inconclusive, Sfp PPTase inh 79µM
CC(C)Cn1c(SCC(=O)N2CCc3ccccc3C2)nc2cc(Cl)ccc2c1=O	ELG1 DNA repair 18µM
CCCCCCCCC1OC1CCCCCCCC(=O)O (stereo not given)	none (no result: ELG1 DNA repair, Giardia killer)
COC(=O)c1ccc2c(=O)n(NC(=O)C(c3ccccc3)c3ccccc3)c(=S)[nH]c2c1	ELG1 DNA repair 25.9µM
COC1=C(Nc2ccc(OC)cc2)C(=O)C(OC)=C(Nc2ccc(OC)cc2)C1=O	none (no result: ELG1 DNA repair, FBPA coupling cs, Sfp PPTase inh)
O=C(CSC(=O)c1ccccc1)Nc1ccccc1F	none (no result: FBPA coupling cs, Sfp PPTase inh)
COc1cc(C(C)=O)ccc1OCC(=O)Nc1ccc(Cl)c(S(=O)(=O)N2CCOCC2)c1	ELG1 DNA repair inconclusive (no result: FBPA coupling cs, Sfp PPTase inh)
Cc1ccccc1C(=O)N1CCN(c2ccc(NC(=S)NC(=O)c3ccco3)cc2)CC1	ELG1 DNA repair inconclusive, Giardia killer inconclusive
CCCC[C@H]1CCCO[C@@](C(=O)NCc2cc(C)n(C)n2)(C(F)(F)F)C1	none (no result: ELG1 DNA repair)
COC(=O)[C@@]1(Cc2ccc(F)cc2)[C@H]2c3cc(C(=O)N(C)C)n(Cc4ccc(C)o4)c3C[C@H]2CN1C(=O)c1ccccc1	Sfp PPTase inh 15.8µM (no result: ELG1 DNA repair, Giardia killer)
Cn1c(O)c(N=NC(=O)c2cc(-c3cccs3)nc3ccccc23)c2ccccc21	ELG1 DNA repair 14.6µM
Cc1ccccc1Cn1nc(C)c(NC(=O)c2cc(CC(C)C)on2)c1C	ELG1 DNA repair 26µM

Screening data deposited in PubChem BioAssay by National Center for Advancing Translational Sciences (NCATS).
